According to PubChem BioAssay (NCI):
Compounds without any hit were thinned out: in the full panel of roughly 83,000, 20% have a hit.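 Activity criterion: percent growth below 10, measured after cells in 96-well plates were exposed to a single compound concentration for 48 hours.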 Calls of active or inactive are those of the source.

Each molecule was assayed on HL-60(TB) leukemia (assay: NCI-60 one-dose screen, 48 h (100 = growth as untreated, 0 = no growth, -100 = all killed)). Details: 10 µM unless noted.

Row | SMILES | growth
1 | Clc1ccccc1-c1cnn2cc(-c3ccccc3)cnc12 | 96.2% (inactive)
2 | CSc1nc(N)n2nccc2n1 | 106% (inactive)
3 | Cc1c(Cl)cc(-n2c(=O)c3ccccc3c3ccccc3c2=O)cc1Cl | 90.8% (inactive)
4 | CCCN(CCC)c1ccc(/C=C/c2ccc3cc(OCC)ccc3n2)cc1 | 54.3% (inactive)
5 | COc1ccc(NC(=S)/N=c2\oc3c(OC)cccc3cc2-c2cc3ccccc3[nH]2)cc1 | 93.1% (inactive)
6 | NS(=O)(=O)c1ccccc1NC(=O)Nc1nc2ccccc2s1 | 102% (inactive)
7 | Cc1ccc[n+](CC(=O)c2cccc3ccccc23)c1 | 96.9% (inactive)
8 | CC1CCCN(CCCCOc2ccc(-c3ccc(C#N)cc3)cc2)C1 (stereo not given) | 92.6% (inactive)
9 | Nc1nonc1-n1nncc1-c1cccnc1 | 134% (inactive)
10 | O=C(Nc1cccc2[nH]c(C(F)(F)F)nc12)c1ccc(Br)cc1F | 22.4% (inactive)
11 | C#CC(F)(F)[C@]1(O)CC[C@H]2[C@@H]3CCC4=CC(=O)CCC4=C3[C@@H](c3ccc(C(C)=O)cc3)C[C@@]21C | -62.6% (active)
12 | C[C@@H]1C(=O)[C@@H]2C[C@@H](O)[C@@H](O)C[C@]2(C)[C@H]2CC[C@@]3(C)C(=C12)CC[C@@H]3[C@@](C)(O)[C@H](O)CCC(C)(C)O | 85.7% (inactive)
13 | Cc1ccc(Cc2cnc(NC(=O)CN3C(=O)/C(=C\c4ccccc4)SC3=S)s2)cc1 | 99.6% (inactive)
14 | COc1ccc(C2C=C(c3ccc(OC)c(OC)c3)N=C3SC=CN32)c(Br)c1 (stereo not given) | 57.6% (inactive)
15 | CCOC(=O)C(Nc1ccccc1)C(=O)OCC | 101% (inactive)
16 | CN1CCC(=C(c2ccccc2)c2ccccc2)C(c2ccccc2)C1 (stereo not given) | 88% (inactive)
17 | Brc1ccc(-c2nn(-c3ccccc3)cc2-c2nn[nH]n2)s1 | 103% (inactive)
18 | Cc1ccc2c(n1)C(=O)C(Br)=C(CC(C)C)C2=O | 58.4% (inactive)
19 | CCOc1ccc(-c2cnnn2-c2nonc2-n2cccc2)cc1 | -23.8% (active)
20 | CCCCCCCN(CCCCCCC)C(=N)c1ccnc2ccccc12 | -64.4% (active)
21 | O=C(Nc1ccc(F)cc1)c1ccc(C(=O)Nc2ccc(F)cc2)cc1 | 107% (inactive)
22 | OC(c1ccccc1)c1ccccn1 (stereo not given) | 99.9% (inactive)
23 | O=c1c2cccc(Cl)c2sc2c(NCCCNCCO)nc3ccccc3c12 | -17.8% (active)
24 | COc1cccc(CCC(=O)c2cc3c(N)c(C(=O)Nc4ccccc4)sc3nc2C)c1 | 6.59% (active)
25 | CC(C)NS(=O)(=O)c1cccc(-c2ccc3c(=O)n(CCCN)c4c(c3c2)C(=O)c2ccccc2-4)c1 | 125% (inactive)
